Source: PubChem BioAssay
Most compounds without a hit are left out; they make up all but 4.6% or so of the library.
D1 antagonist: antagonists of human D1 dopamine receptor; activity change, negative = inhibition, % at 10 µM; P21728; AID 504652; 360,000 tested, 3.2% active; HEK293 TREx D1 cells, calcium flux, dopamine EC80; stronger effect = lower value; in the data active = activity change below about -30%; also: % is scaled to controls: 0 for no effect and ±100 for the full control effect
Target sequence (P21728 whole entry, looked up): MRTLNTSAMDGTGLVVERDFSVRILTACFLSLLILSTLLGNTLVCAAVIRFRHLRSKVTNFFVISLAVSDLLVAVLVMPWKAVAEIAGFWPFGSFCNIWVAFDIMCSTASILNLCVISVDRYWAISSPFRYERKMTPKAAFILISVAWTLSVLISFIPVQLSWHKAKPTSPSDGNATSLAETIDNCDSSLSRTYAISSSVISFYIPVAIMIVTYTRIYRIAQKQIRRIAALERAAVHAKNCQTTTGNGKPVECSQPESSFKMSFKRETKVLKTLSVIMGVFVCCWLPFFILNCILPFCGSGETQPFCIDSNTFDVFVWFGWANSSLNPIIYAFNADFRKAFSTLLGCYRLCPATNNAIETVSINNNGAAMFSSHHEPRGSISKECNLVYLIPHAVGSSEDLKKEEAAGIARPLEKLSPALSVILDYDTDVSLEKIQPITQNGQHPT
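Compound effects on dopamine-evoked calcium signalling were measured in tetracycline-induced HEK293 Trex D1 cells. Dopamine at EC80 followed a 180 s compound pre-read, and fluorescence was tracked kinetically for 180 s more.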
TRHR PAM: TRH receptor (human) allosteric enhancement; enhancement, % at 2 µM; TRHR cells, fluo-8 calcium fluorescence, EC20 TRH enhancement; P34981; AID 493056; 360,000 tested, 0.66% active; in the data active = enhancement above about 30%; also: 0% is about no effect
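Enhancer read-out: after compound pinning and an initial kinetic agonist-mode read, an EC20 of TRH (10 nM final) was injected and fluo-8 calcium signal (Ex 480/Em 530) followed at 1 s/cycle for 100 cycles in TRHR-expressing cells.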
TRHR ag: agonists of human TRH receptor. P34981. TRHR cells, calcium flux fluo-8, FDSS agonist mode. activation, % at 2 µM. 360,000 tested, 0.18% active. AID 493084; also: 0% is about no effect
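TRHR-expressing cells loaded with fluo-8 calcium dye; 23 nL library compound pin-transferred, kinetic FDSS fluorescence (Ex 480/Em 530) recorded about 180 s for agonist-induced calcium release, before a 10 nM TRH EC20 addition for potentiator mode.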
D1 ag: agonists of human D1 dopamine receptor | P21728 | AID 504660 | HEK293 T-REx D1 cells, calcium flux, agonist mode | activation, % at 2 µM | 360,000 tested, 1% active; also: 0% is about no effect
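Agonism was scored from calcium flux recorded over 180 s (1 read/s) after pintool compound addition, following a 10-cycle baseline. Cells were inducible force-coupled HEK293 TREx D1, plated overnight at 30 C and loaded with no-wash calcium dye.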
D1 PAM: human D1 dopamine receptor positive modulation; P21728; HEK293 TREx D1 cells, calcium flux, dopamine EC20 potentiation; AID 504651; 360,000 tested, 0.036% active; potentiation, % at 10 µM; in the data active = potentiation above about 30%; also: 0% is about no effect
The depositor's hits bear a star; . = no result given. Rule as the data show it, unless noted: active = activation above about 30%; inactive = the rest.

SMILES | D1 antagonist | TRHR PAM | TRHR ag | D1 ag | D1 PAM
N=C1SC(c2ccccc2)C(=O)N1c1ncc(Cc2ccccc2Cl)s1 (stereo not given) | -43* | -2 | 0 | 1 | -6
CC(=O)c1ccc(NC(=O)CN2C(=O)COc3ccc(Cl)cc32)cc1 | 1 | -1 | 1 | 5 | -3
O=C(CSc1nc2cc(C(=O)NC3CCCC3)ccc2c(=O)n1CC1CCCO1)c1cccc(Cl)c1 (stereo not given) | -37* | -1 | 0 | 6 | -4
CCOC(=O)N1CCC(NS(=O)(=O)c2ccc(C)cc2)CC1 | -39* | 0 | -2 | 6 | -4
CCOC(=O)/C(N=Nc1c(C)n(C)n(-c2ccccc2)c1=O)=C(/O)c1ccccc1 | -5 | -3 | 0 | 1 | -1
CCC(CC)C(=O)N=C1SC2CS(=O)(=O)CC2N1CCc1ccc(OC)cc1 (stereo not given) | 24 | 3 | -1 | -1 | 10
COC1=C/C(=C/c2c(N)n3nc(CC(=O)N4CCCC4)sc3nc2=O)C=CC1=O | 12 | -1 | 14 | 16 | -3
O=C(CSC1=NC(=O)C(c2ccccc2)C(=O)N1)Nc1ccccc1Cl (stereo not given) | -10 | 0 | 0 | -1 | 0
CCCNC(=O)c1nc(C)n(-c2cc(Cl)cc(Cl)c2)n1 | 7 | 0 | -1 | 1 | 5
Cn1cccc1/C=N/n1c(-c2ccco2)n[nH]c1=S | 19 | 2 | 0 | -1 | -5
COc1cccc(OCCn2cc(C(=O)c3ccco3)c3ccccc32)c1 | -1 | -1 | -1 | 50* | -7
CS(=O)(=O)N1CCC(C(=O)Nc2cc(Cl)c(Cl)cc2Cl)CC1 | -34* | -12 | 0 | 6 | 1
CC(=O)Nc1cccc(NC(=O)c2cccc3cccnc23)c1 | -3 | -6 | -1 | 1 | -2
CN(CC(=O)Nc1ccc(F)cc1)C(=O)Cn1c(=O)oc2ccccc21 | 2 | 7 | 1 | 3 | 0
O=S(=O)(c1ccccc1Oc1ccc(Cl)cc1Cl)N1CCCCC1 | -47* | -4 | -1 | 5 | -1
COc1ccc2cc(C(=O)NCc3ccccc3CN3CCCC3)ccc2c1 | -64* | -1 | 1 | 3 | -15
COc1cccc(-c2nc3c(C#N)c[nH]n3c2NC2CCCC2)c1OC | -52* | -8 | 0 | 6 | -3
Cc1ccc(C)c(NC(=S)NC2CC3CCC(C2)N3Cc2ccco2)c1 (stereo not given) | -5 | 6 | -1 | 21 | -2
CSCCC(NC(=O)c1ccccc1)C(=O)OCC(=O)c1ccc[nH]1 (stereo not given) | 6 | 5 | 0 | 1 | -1
CCOc1cc(/C=N/NC(=O)c2ccc(CN3CCOCC3)cc2)ccc1OCc1ccccc1 | 9 | -1 | -1 | 1 | 5
CC1CC(C)(C)CC2(C1)NC(=O)N(CC(=O)Nc1cc([N+](=O)[O-])ccc1F)C2=O (stereo not given) | -33* | 2 | 1 | 1 | -6
O=C(Cn1cc(C(F)(F)F)ccc1=O)NC1CCCC1 | -44* | -5 | 0 | 2 | -2
O=C(CN1C(=O)/C(=C/c2ccc(C(F)(F)F)cc2)Sc2ccccc21)NCCCN1CCOCC1 | -34* | 7 | 4 | 16 | -9
Cc1ccc(C(CNS(=O)(=O)c2ccc(Cl)cc2)N2CCN(C)CC2)cc1 (stereo not given) | -34* | 0 | 1 | 43* | -10
CCCCc1c(C)nc(Nc2ccc(OC)cc2)[nH]c1=O | -37* | 7 | 0 | 1 | -1
SMILES | D1 antagonist | TRHR PAM | TRHR ag | D1 ag | D1 PAM
CC(NC(=O)CNC(=O)c1ccccc1Br)c1cccs1 (stereo not given) | -23 | 8 | 0 | 4 | -4
CC(=O)Nc1nc(C)c(C(C)C)s1 | -10 | 13 | 1 | 1 | 0
Cc1ccc(S(=O)(=O)NCC(=O)NCC(=O)OCc2c(F)cccc2Cl)cc1 | -62* | 9 | -1 | 13 | -6
O=C(Nc1cccc([N+](=O)[O-])c1)c1ccc2ccccc2c1O | -33* | -7 | 4 | 23 | -8
CCc1ccc(NC(=O)[C@H](C)NC(=O)C2CCN(C(=O)[C@@H](NC(=O)OC(C)(C)C)C(C)C)CC2)cc1 | 6 | -1 | 0 | 3 | 3
CN(C)C(=O)c1ccc(NC(=O)c2cc(-c3ccco3)nc3ccccc23)cc1 | 12 | 1 | 0 | 4 | 3
COc1ccc(OC)c(-n2c(-c3ccc(S(C)(=O)=O)cc3)cc(C=O)c2C)c1 | 5 | 11 | 0 | 14 | -1
O=C(Cn1ncn2cccc2c1=O)NCc1cccc(Br)c1 | 2 | 1 | 0 | 1 | 0
COc1ccc(S(=O)Cc2ccc(C(=O)NCc3cccc(OC)c3)o2)cc1 (stereo not given) | -35* | -3 | 0 | 2 | -2
COc1ccc(CN2C(=NC(=O)C3CC3)SC3CS(=O)(=O)CC32)cc1OC (stereo not given) | -31* | 3 | 1 | 2 | -6
Fc1ccccc1Cc1noc(CN2CCN(C/C=C/c3ccccc3)CC2)n1 | -53* | -5 | 0 | 1 | 4
CC(=O)Nc1ccc(Nc2cc(-c3ccccc3)nc3ncnn23)cc1 | -10 | 38* | -1 | 0 | -2
COc1ccc2nc(NC(=O)c3cc(=O)c4ccccc4o3)sc2c1 | 8 | 40* | 0 | 1 | 4
CCCn1ncc(CN2CCN(Cc3ccc(C)o3)C(CCO)C2)c1C (stereo not given) | 5 | 6 | -1 | 2 | -11
COc1ccc(S(N)(=O)=O)cc1C(=O)NCCCN1CCN(c2cccc(Cl)c2)CC1 | -51* | 0 | 0 | 2 | -7
Cc1c(-c2nsc(NC(=O)c3ccc(Cl)cc3)n2)nnn1-c1ccc(C(C)C)cc1 | -15 | 1 | 0 | 5 | -1
Cc1nc2ccccc2cc1OCc1ccc(Cl)cc1 | -12 | 3 | 0 | 12 | 6
O=C(CSc1nc(-c2ccccc2)ns1)N1CCOCC1 | 15 | 4 | 0 | 4 | 1
O=C(NCCCSc1ccccc1)c1ccc(=O)[nH]c1 | 1 | 4 | 0 | 2 | 0
COc1cccc(N2C(=O)CC(Nc3ccc(N4CCOCC4)cc3)C2=O)c1 (stereo not given) | -17 | -6 | 0 | 1 | -6
CN1CCN(c2nc(-c3ccco3)cc(C(F)(F)F)n2)CC1 | -68* | -1 | 0 | -1 | -5
Cc1ccc2nc(N=C(N)N)nc(C)c2c1 | -52* | -9 | 0 | 1 | -9
COc1ccc(CNC(=O)CSc2nnc3nc(C)cc(C)n23)cc1OC | -7 | 7 | 0 | 1 | -12
